Experimental findings from PubChem BioAssay (NCI) are described below.

The panel holds about 79,000 compounds, 15% with a hit somewhere; the sample as a whole holds those more often. The source made the active and inactive calls. No stated cut-off is given here; in the data, active means growth inhibition above about 70%; inactive means the rest.

This experiment in a line: NCI Yeast Anticancer Drug Screen. Data for the mec2-1 strain (AID 157). To be noted: S. cerevisiae mec2-1 strain, at 50.0 µM, hits give high values. A digest of the protocol:
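Cells of the genetically defined mec2-1 yeast strain are incubated with test compound. Inhibition of growth is calculated against vehicle-treated controls.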
For `COc1cc(C(C#N)NNc2nc(C)cc(=O)[nH]2)cc(OC)c1OC` (stereo not given), the growth inhibition was -2.75% (inactive).

For the compound `CCOC(=O)NC(=O)c1cn(CCN2CCN(C(=O)CCCCCCCCCCC(=O)N3CCN(CCn4cc(C(=O)NC(=O)OCC)c(=O)[nH]c4=O)CC3)CC2)c(=O)[nH]c1=O`, the growth inhibition was 4.15% (inactive).

With `O=C(O)c1ccc(Cl)c(C(=O)O)c1`, the growth inhibition is 4.65% (inactive).

Consider `COc1ccc2nc(N/N=C/C(C)=N/Nc3cc(C)c4cc(OC)ccc4n3)cc(C)c2c1`, for which the growth inhibition was 4.8% (inactive).

For `CC1(C)OC2C(O1)[C@H]1OC(C(Cl)(Cl)Cl)=N[C@H]1C(I)[C@H]2N1C(=O)c2ccccc2C1=O` (stereo not given in full), the growth inhibition is -45.9% (inactive).

Regarding `COc1cc(C(=O)C(C=O)c2ccccc2)c([N+](=O)[O-])cc1OC` (stereo not given), the growth inhibition was 21.4% (inactive).

`COC1OC2COC(c3ccccc3)OC2C(N=[N+]=[N-])C1O` (stereo not given): the growth inhibition was 4% (inactive).

For `CC(C)CC(O)(CC(C)C)C(CCC(=O)Nc1ccccc1)C(=O)Nc1ccccc1` (stereo not given), the growth inhibition was 11.9% (inactive).

Regarding `CC1=Nc2ccccc2C1(C)C`, the growth inhibition was 8.8% (inactive).

Turning to `Nc1ncnc2c1[nH]c(=S)n2C1OC(CO)C(O)C1O` (stereo not given), the growth inhibition is 6.3% (inactive).

In the case of `CC(C)(C)OC(=O)Cc1ccc2c(ccn2Cc2ccccc2)c1`, the growth inhibition was -29.6% (inactive).

Consider `CC(=O)Nc1c(Cl)cc2c(c1Cl)Cc1cc(N(C)C)ccc1-2`, for which the growth inhibition was -0.35% (inactive).

For the compound `Cc1ccc(C2(c3ccc(C)cc3)OCC(C)(CBr)CO2)cc1`, the growth inhibition was -1.4% (inactive).

With `COC(=O)N/N=C(\C)CC(=O)Nc1ccc(Cl)cc1`, the growth inhibition is -32.6% (inactive).

For `CC1C(C)(C)P(=O)(OCCOP2(=O)C(C)(C)C(C)C2(C)C)C1(C)C` (stereo not given), the growth inhibition is -0.85% (inactive).
